Measurements published in PubChem BioAssay AID651813 (National Center for Advancing Translational Sciences (NCATS), 2012).
The campaign covered roughly 2,100 compounds. About 1,100 (52%) were called active. Inconclusive results (about 27%) are left out. The set was probably picked from earlier hits. The list shows a part of the results. A number with no mark means an inactive call. The call rests on the fitted dose curve; in most records, active means well fitted inhibition curve with a large enough effect; inconclusive means small, poorly fitted or top-dose-only effect; inactive means no such curve, though single readings can be large or run the other way.

Biological target: DNA dC->dU-editing enzyme APOBEC-3G (Homo sapiens) (UniProt Q9HC16)
Sequence (Q9HC16 whole entry, looked up): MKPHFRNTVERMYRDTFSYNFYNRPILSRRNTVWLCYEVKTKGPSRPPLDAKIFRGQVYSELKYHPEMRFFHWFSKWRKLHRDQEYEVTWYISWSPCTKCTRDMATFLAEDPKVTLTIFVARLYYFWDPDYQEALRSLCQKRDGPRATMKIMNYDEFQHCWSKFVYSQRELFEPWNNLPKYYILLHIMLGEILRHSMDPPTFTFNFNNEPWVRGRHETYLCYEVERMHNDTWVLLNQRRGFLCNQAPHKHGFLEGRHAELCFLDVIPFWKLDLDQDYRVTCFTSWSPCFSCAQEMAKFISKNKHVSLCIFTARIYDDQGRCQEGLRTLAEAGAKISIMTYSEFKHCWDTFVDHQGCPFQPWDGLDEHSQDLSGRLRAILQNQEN
Assay: qHTS for inhibitors of Vif-A3G interactions: Cherry picks counterscreen;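 further: hits raise yellow fluorescence by blocking Vif-driven A3G-eYFP degradation; nearly all actives have a fitted effect of over 70% in size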;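 on max response: max response given as percent of control signal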
Conditions: HeLa A3G-eYFP + Vif (tagged APOBEC3G with the HIV-1 protein that degrades it), eYFP fluorescence, 24 h
Outline: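 HeLa cells stably expressing A3G-eYFP and Vif were treated for 24 h at 37 deg C with compounds at several concentrations; yellow fluorescence (Ex 488 nm, Em 500-530 nm) read by Acumen Explorer, MG132 as positive control.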
Potency means the concentration at half of the fitted maximal effect.

| SMILES | Potency | max response |
| --- | --- | --- |
| O=C(C[n+]1cccc2cc(Cl)ccc21)c1ccc2ccccc2c1 | 23.1 µM (active) | – |
| COc1cccc(/C(O)=C/c2nc3ccc(C(=O)NCCc4cccc(C)c4)cc3[nH]c2=O)c1 | 13 µM (active) | – |
| Cc1cc(C)c2nc(SCC(=O)N3CC(=O)Nc4ccccc43)c(C#N)cc2c1 | 1.4 µM (active) | – |
| COc1cc(/C=C2/SC(=S)N(CC3CCCO3)C2=O)ccc1O (centres undefined) | 16.4 µM (active) | – |
| COc1ccc(COc2cc(-c3cccc(OC)c3)nc3ccc(NC(=O)C(C)C)cc23)cc1 | 4.98 µM (active) | – |
| COCCNC(=S)NN=C1CCCCCC1 | – | 0.0981% |
| CCCCNc1c(-c2ccc(SC3CCCCC3)cc2)nc2cnccn12 | 2.23 µM (active) | – |
| CC(=O)/C(=C\N(C)C)Sc1ccc(Cl)cc1 | – | 12% |
| O=C(CN1c2ccccc2Sc2ccccc21)NNC(=O)Nc1cccc(Cl)c1 | – | -25.9% |
| COc1ccc(-n2c(O)c(/C=N/NS(=O)(=O)c3cccc([N+](=O)[O-])c3)c3ccccc3c2=O)cc1OC | 12.5 µM (active) | – |
| Cn1cc(/C=C2\SC(=S)N(NC(=O)c3cccc(Cl)c3)C2=O)c2ccccc21 | 8.2 µM (active) | – |
| COc1ccc(NC(=O)C2Cc3c(-c4cccc(C(C)=O)c4)ccnc3O2)cn1 (centres undefined) | 1.4 µM (active) | – |
| COCCCN(C(C)=O)c1nc(-c2ccc(OC)cc2)cs1 | 14 µM (active) | – |
| N=C1S/C(=C\c2ccc(-c3cccc(Cl)c3)o2)C(=O)N1c1nccs1 | 16.4 µM (active) | – |
| Cc1ccc(N2C(=O)CS/C2=C(\C(Cl)=C(Cl)Cl)[N+](=O)[O-])cc1 | – | 1.1% |
| COc1cccc(/C(O)=C/c2nc3ccc(C(=O)NCCc4ccc(Cl)cc4)cc3[nH]c2=O)c1 | 20.6 µM (active) | – |
| O=C(N/N=C/c1cccs1)c1n[nH]c2c1CCC2 | 4.44 µM (active) | – |
| CN(C)c1ccc(/C=C/c2cc[n+](C)cc2)cc1 | 12.5 µM (active) | – |
| CCN1C/C(=C\c2cccc([N+](=O)[O-])c2)C(=O)/C(=C/c2cccc([N+](=O)[O-])c2)C1 | 11.2 µM (active) | – |
| Cc1ccc(-c2cn3nc(-c4ccccc4)c(-c4ccccc4)nc3n2)cc1 | 16.4 µM (active) | – |
| CCN(CC)c1cc(C)c(/C=C/c2ccnc3ccccc23)cc1C | 16.4 µM (active) | – |
| Cc1nonc1NC(=O)CSc1nc2c(C)cccc2cc1C#N | 20.6 µM (active) | – |
| COc1cccc(/C=N/NC(=O)c2cc3c(OC)c(OC)ccc3[nH]2)c1OC | 7.9 µM (active) | – |
| CN(C)c1ccc(/C=C/C(=O)c2c(O)c3ccccc3oc2=O)cc1 | 1.3 µM (active) | – |

| SMILES | Potency | max response |
| --- | --- | --- |
| O=C(COC(=O)C12CC3CC(CC(Cl)(C3)C1)C2)N1CCCCC1 | – | -19.2% |
| COc1ccc(C(=O)C(C)[n+]2ccc(C)c3ccccc32)cc1[N+](=O)[O-] (centres undefined) | – | 3.16% |
| CS(=O)(=O)Nc1ccc(C2=NN(S(C)(=O)=O)C(c3ccc4c(c3)OCO4)C2)cc1 (centres undefined) | 14 µM (active) | – |
| Cc1nnc(NC(=O)CSc2nc(C(C)C)nc3ccccc23)s1 | 6.27 µM (active) | – |
| C=CCSc1nc2sc3c(c2c(=O)n1CC)CCC3 | – | -26.5% |
| c1ccc(-c2cccc(-c3ccccn3)n2)nc1 | – | -27.5% |
| O=C(/C=C/c1cccs1)NCc1ccc2c(c1)OCO2 | – | -24.4% |
| CN1CCCc2cc(/C=C/c3ccnc4ccccc34)ccc21 | 5.8 µM (active) | – |
| Cc1cccc2cc3c(N)c(C(=O)Nc4ccc(N5CCOCC5)cc4)sc3nc12 | 14 µM (active) | – |
| COc1cc(C(=O)Nc2nnc(Cc3ccccc3)s2)cc(OC)c1OC | 12.5 µM (active) | – |
| CN(C)CCCNc1cc(N2CCN(C3CCCCC3)CC2)c2noc3c2c1C(=O)c1ccccc1-3 | 1.84 µM (active) | – |
| c1ccc(N=NC2=NN(c3ccccc3)CS2)cc1 | – | 20.9% |
| COc1ccccc1NS(=O)(=O)c1cc([N+](=O)[O-])ccc1N/N=C/c1c[nH]c2ccccc12 | 9.2 µM (active) | – |
| CN1/C(=C\C=C2/SC(=S)NC2=O)C(C)(C)c2ccccc21 | 3.53 µM (active) | – |
| COc1cccc(N2CC(O)=C(c3nc4ccccc4s3)C2=N)c1 | 7.9 µM (active) | – |
| Nc1nc(-c2cc(O)ccc2[N+](=O)[O-])cc(-c2ccccc2)c1[N+](=O)[O-] | 14 µM (active) | – |
| COc1ccc2c(c1)c1nc3ccccc3nc1n2CC(=O)OC(C)C | – | -18.3% |
| CCOC(=O)/C=c1\s/c(=C\c2c(OC)ccc3ccccc23)c(=O)n1CC(=O)NCC1CCCO1 (centres undefined) | 14.6 µM (active) | – |
| CC(=O)c1c(C)oc2c1cc(NS(=O)(=O)c1ccc(Br)cc1)c1ccccc12 | 1.64 µM (active) | – |
| CCOc1cc(/C=C2\CCC/C(=C\c3cc(Cl)c(O)c(OCC)c3)C2=O)cc(Cl)c1O | 17.7 µM (active) | – |
| Cc1c(C(=O)N2CCOCC2)[nH]c2c1C(=O)CC(c1ccccc1Cl)C2 (centres undefined) | 8.86 µM (active) | – |
| CCOCCCNC(=O)/C(C#N)=C/c1ccc([N+](=O)[O-])o1 | 23.1 µM (active) | – |
| Cc1ccc(NC(=O)c2ccc(NCc3ccco3)c([N+](=O)[O-])c2)cc1Cl | 14.6 µM (active) | – |
| COc1ccc2c(Cl)c(C(=O)N/N=C3\CCCC(=O)C3)sc2c1 | 12.5 µM (active) | – |

| SMILES | Potency | max response |
| --- | --- | --- |
| CCCCCCc1cc2cc(-c3nnc(-c4ccccc4OC)o3)c(=O)oc2cc1O | 7.04 µM (active) | – |
| COc1ccccc1NC(=O)c1sc2ncn(CC(=O)Nc3ccccc3)c(=O)c2c1C | 18.4 µM (active) | – |
| O=C(NC(=S)N1CCN(C2CCCCC2)CC1)c1ccccc1 | – | -11.9% |
| CC(=O)c1cccc(NC(=S)N2c3ccccc3CC2C)c1 (centres undefined) | – | 10.2% |
| NC(=O)c1ccccc1NC(=S)NC(=O)CCc1ccccc1 | 5.59 µM (active) | – |
| O=C(OCC12CC3CC(CC(C3)C1)C2)c1ccc(NCc2cc(O)ccc2O)cc1 | – | 39.2% |
| COc1ccc(/C=N/NC(=O)c2cccnc2)cc1COc1ccc(NC(C)=O)cc1 | 12.5 µM (active) | – |
| Cc1cc(NC(=O)COC(=O)c2ccc(S(=O)(=O)N3CCCc4ccccc43)cc2)no1 | 4.44 µM (active) | – |
| CC1=Nc2ccc(C)cc2/C1=C/c1c(N)n2oc(C)cc2nc1=O | 16.4 µM (active) | – |
| COC(=O)c1ccc(NC(=O)CC2Nc3cc(C)c(C)cc3NC2=O)cc1 (centres undefined) | 20.6 µM (active) | – |
| COc1ccccc1N1C(=O)c2cccc3c(C(=O)O)ccc(c23)C1=O | – | 6.39% |
| CCN(CC)c1nc(C)c(C(=S)Nc2cc([N+](=O)[O-])ccc2Cl)s1 | – | -7.53% |
| CCn1c(SCC(=O)c2c[nH]c3ccccc23)nnc1-c1cccs1 | 18.4 µM (active) | – |
| CCN(CC)c1ccc2cc(-c3nnc(-c4cccc(Cl)c4)o3)c(=O)oc2c1 | 2.59 µM (active) | – |
| CCc1ccc(NC(=O)c2sc3nc(C)c(C(=O)Nc4ccc(C)cc4C)c(-c4ccco4)c3c2N)cc1 | 23.1 µM (active) | – |
| Cc1ccc(C(=O)c2cc([N+](=O)[O-])ccc2N2CCOCC2)cc1C | 0.994 µM (active) | – |
| Cc1cccc2[nH]cc(/C=C3/C=Nc4ccccc43)c12 | 18.4 µM (active) | – |
| COC(=O)c1sc(N)c(C(=O)OC)c1COC(=O)c1c(C)noc1C | 4.98 µM (active) | – |
| CCOC(=O)c1[nH]c(C)c(C(=O)Nc2cc(OC)ccc2OC)c1C | 3.53 µM (active) | – |
| CN(C)S(=O)(=O)c1ccc(N2CCCC2)c(C(=O)N2CCN(S(=O)(=O)c3ccc(F)c(F)c3)CC2)c1 | – | 9.68% |
| O=C(Nc1ccccc1-c1nc2ccccc2[nH]1)c1ccc(N2C(=O)CCC2=O)cc1 | 18.4 µM (active) | – |
| CC(=O)c1cccc(-c2ccnc3c2CC(C(=O)NCc2ccco2)O3)c1 (centres undefined) | 1.58 µM (active) | – |
| CCN(CC)c1ccc2c(c1)OC(N)=C(C#N)C2c1cccnc1 (centres undefined) | 15.8 µM (active) | – |
| C=C(/C=C/c1ccc(N(C)C)cc1)c1nc2ccccc2s1 | 16.4 µM (active) | – |

| SMILES | Potency | max response |
| --- | --- | --- |
| Cc1sc2ncnc(SCC(=O)NC(C)(C)C)c2c1C | – | -17.9% |
| ClCc1nc2ccccc2n1Cc1ccccc1 | 20.6 µM (active) | – |
| CSc1nsc(/C=C/Nc2ccc(C)cc2)c1C#N | 15.8 µM (active) | – |
| Cc1ccc2nc(/C(C#N)=C/c3ccc(O)c(O)c3)[nH]c2c1 | – | 43.5% |
| OCCCn1c(C2CCCN2c2nc(-c3ccc(F)cc3)cs2)nc2cc(Cl)c(N3CCCCC3)cc21 (centres undefined) | 16.4 µM (active) | – |
| COc1cc(C2Nc3ccc4ncccc4c3C3=C2C(=O)CCC3)ccc1O (centres undefined) | 14 µM (active) | – |
| CC(C)(C)OC(=O)NC(Cc1ccccc1)C(=O)N1CCC(C(=O)NCC(=O)Nc2ccc(F)cc2)CC1 (centres undefined) | 23.1 µM (active) | – |
| O=C(NNc1ncc(C(F)(F)F)cc1Cl)c1c(Cl)cccc1Cl | 14 µM (active) | – |
| CCOC(=O)c1cc2n(c1N)-c1ccccc1C2=O | – | -28.5% |
| C=CCNc1nc(-c2ccccc2)c(C(=O)OCC)cc1C#N | 7.04 µM (active) | – |
| Cc1ccc(-c2nc(SCCOc3ccccc3C)n3[nH]c(=O)cc3n2)cc1 | – | 23% |
| c1cc(SC2CCCCC2)cc(-c2nc3cnccn3c2NC2CCCCC2)c1 | – | 17.4% |
| CCC1CCCCN1CCCNC(=O)c1ccc2c(c1)N(Cc1ccccc1F)C(=O)c1ccccc1S2(=O)=O (centres undefined) | 4.61 µM (active) | – |
| CC(C)c1ccc(C(=O)NCCCNC(=O)c2cnccn2)cc1 | – | 10.5% |
| O=C(c1cc(-c2ccncc2)nc2ccccc12)N1CCN(c2ccccn2)CC1 | 9.94 µM (active) | – |
| Cc1ccc(NC(=S)N/N=C2\CCCCC2C)cc1 (centres undefined) | – | -4.1% |
| COc1ccc2nc(NC(=S)NC(=O)c3ccco3)sc2c1 | – | -0.487% |
| CCCCN1C(=O)C2Cc3c([nH]c4ccccc34)CN2C1=S (centres undefined) | 15.8 µM (active) | – |
| Cc1cc2c(cc(C(=O)OCC(=O)NCc3cccs3)n2C(C)C)o1 | 6.27 µM (active) | – |
| CCOCCC(=O)Nc1ccc2c(c1)c(=O)n(C)n2C/C=C/c1ccccc1 | 11.2 µM (active) | – |
| COc1cc(/C=C/c2ccnc3ccccc23)ccc1N(C)C | 18.4 µM (active) | – |
| Cc1ccc(/C=N/NC(=O)c2cc(-c3ccccc3)nc3ccccc23)o1 | 19.8 µM (active) | – |
